Reference: PubChem BioAssay AID1851 (National Center for Advancing Translational Sciences (NCATS), 2009)
“And” between values parts separate entries of the source, which are not always exact repeats. Identical values can stand only once. The campaign covered roughly 16,000 compounds. About 2,600 (16%) were called active. Inconclusive results (about 20%) are left out. The sample holds actives, similar compounds and a random draw of the others, so the mix is not that of the screen. Calls come from the whole dose curve; as a rule, active = well fitted curve in the direction sought with a large enough effect; inconclusive = small, poorly fitted or top-dose-only effect, or effect the other way; inactive = no such curve, though single readings can be large or run the other way. Some compounds were tested as several samples or in several runs, with calls that do not always agree.

What follows are molecules tested against Cytochrome P450 2D6 (Homo sapiens) (UniProt P10635) (assay: Cytochrome panel assay with activity outcomes). Conditions: recombinant CYP, pro-luciferin dealkylation, luminescence, p450-cyp2d6; series mostly up to 57.1 µM; activity, negative = inhibition: at the top concentration.
% is set by controls: 0 for no effect and ±100 for the full control effect.

Sequence of Cytochrome P450 2D6 (Homo sapiens) (P10635 whole entry, looked up): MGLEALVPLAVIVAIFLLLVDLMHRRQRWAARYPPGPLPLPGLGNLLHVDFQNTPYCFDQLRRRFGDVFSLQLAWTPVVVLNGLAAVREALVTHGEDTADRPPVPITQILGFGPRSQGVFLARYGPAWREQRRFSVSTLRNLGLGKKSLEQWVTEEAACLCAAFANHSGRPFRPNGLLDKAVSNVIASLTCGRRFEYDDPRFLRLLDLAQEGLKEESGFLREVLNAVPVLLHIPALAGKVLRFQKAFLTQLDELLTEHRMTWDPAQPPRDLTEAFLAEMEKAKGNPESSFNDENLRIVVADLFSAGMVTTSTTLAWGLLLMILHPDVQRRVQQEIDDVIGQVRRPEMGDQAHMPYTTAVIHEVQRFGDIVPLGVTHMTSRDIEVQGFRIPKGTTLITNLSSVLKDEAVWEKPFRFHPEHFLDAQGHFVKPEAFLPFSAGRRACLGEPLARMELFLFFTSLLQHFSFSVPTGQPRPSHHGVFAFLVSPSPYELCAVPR

| Structure (SMILES) | activity, negative = inhibition | AC50 |
| --- | --- | --- |
| S=C=Nc1cccc(C2(N3CCCCC3)CCCCC2)c1 | – | 10 µM (active) |
| c1ccc(N2CC3(CCNCC3)C2)cc1 | -20.1% (inactive) | – |
| c1cc(CCN2CCCCC2)ccn1 | -18.4% [at 11.4 µM] (inactive) | – |
| O=C(O)C[C@H]1NCc2cc3ccccc3nc21 | 3.21% [at 11.4 µM] (inactive) | – |
| C[C@@]12CC[C@H](O)C[C@@H]1CC[C@@H]1[C@@H]2CC[C@@]2(C)[C@@H](C3=CC(=O)OC3)[C@H](O)C[C@]12O | 17.5% [at 11.4 µM] (inactive) | – |
| CN(C(=O)Cc1ccc(Cl)c(Cl)c1)[C@@H](CN1CCCC1)c1cccc(OCC(=O)O)c1 | 0.96% (inactive) | – |
| CN1[C@@H]2CC[C@H]1CC(O)C2 (stereo partly drawn) | -4.03% [at 25.6 µM] (inactive) | – |
| N#Cc1cccc(NC(=O)N2CCCC3(CCN(C(=O)Oc4ccccc4)CC3)C2)c1 | -9.57% (inactive) | – |
| CC[C@H](C)[C@@H]1O[C@]2(CC[C@@H]1C)C[C@H]1C[C@H](CC=C(C)[C@@H](O[C@@H]3C[C@H](OC)[C@H](O[C@@H]4C[C@H](OC)[C@H](O)[C@H](C)O4)[C@H](C)O3)[C@@H](C)C=CC=C3CO[C@@H]4[C@@H](O)C(C)=C[C@@H](C(=O)O1)[C@]34O)O2 | -16.5% [at 25.6 µM] (inactive) | – |
| CC[N@+]1(C)CCC[C@@H](OC(=O)C(O)(c2ccccc2)c2ccccc2)C1 | – | 5.01 µM (active) |
| Cc1c2ccncc2c(C)c2c1[nH]c1ccccc12 | – | 6.31 µM (active) |
| NP(N)(=O)NC(=O)c1ccc(F)cc1 | 0.0851% (inactive) | – |
| CCNC(C)(C)[C@@H](SS)c1ccc(Br)cc1 | – | 2 µM (active) |
| O=C1Nc2ccc(I)cc2/C1=C/c1cc(Br)c(O)c(Br)c1 | 5.11% (inactive) | – |
| Cc1ccc(C2CC(=O)C(C=NCCN3CCN(C(=O)Cc4ccccc4)CC3)=C(O)C2)cc1 (stereo not drawn) | -16.3% (inactive) | – |
| C[C@]12N[C@@H](Cc3ccccc31)c1ccccc12 | – | inactive and 79.4 nM (active) and 5.01 µM (active) |
| C[C@@H]1OC=C2[C@@H](O)[C@H]3O[C@H]3C(=O)[C@@]23[C@H]1[C@H]1C2=C([C@@H](O)[C@H]4O[C@@H]4C2=O)[C@@H]3O[C@@H]1C | 1.81% [at 11.4 µM] (inactive) | – |
| CCC(=Nc1cc(OC)ccc1OC)c1c(O)[nH]c(=O)[nH]c1=O | -20% (inactive) | – |
| C=CCN1C[C@@H](C)N([C@H](c2ccc(C(=O)N(CC)CC)cc2)c2cccc(OC)c2)C[C@H]1C | – | 31.6 µM (active) |
| O=C(CCCN1CCC2(CC1)C(=O)NCN2c1ccccc1)c1ccc(F)cc1 | – | 2.51 µM (active) and 1 µM (active) and 1.58 µM (active) |
| COc1cc2c(cc1OC)[C@@]13CCN4C=C5CCO[C@H]6CC(=O)N2[C@@H]1[C@@H]6[C@H]5C[C@H]43 | 9.01% [at 11.4 µM] (inactive) | – |
| O=C(Cn1ncc2ccsc2c1=O)N1CCC2(CC1)OCCO2 | 11.9% (inactive) | – |
| CCC12CN3CC(CC)(CN(C1)C3c1cccnc1)C2=O (stereo not drawn) | -5.29% (inactive) | – |
| O=C(Nc1ccc(F)cc1F)c1cccnc1Oc1cccc(C(F)(F)F)c1 | 9.56% (inactive) | – |
| O=NN(Cc1ccc(Cl)cc1)[C@@H](C(=O)O)c1ccccc1 | 6.33% [at 11.4 µM] (inactive) | – |
| N#Cc1ccc(CN2CC[C@@]3(CCCNC3)C2)cc1 | -9.13% (inactive) | – |
| COc1cc2c(c(OC)c1OC)-c1ccc(O)c(=O)cc1[C@H](N)CC2 | 3.59% [at 25.6 µM] (inactive) | – |

| Structure (SMILES) | activity, negative = inhibition | AC50 |
| --- | --- | --- |
| C[N+]1(C)C2CC[C@H]1CC(OC(=O)[C@@H](CO)c1ccccc1)C2 (stereo partly drawn) | 12% [at 11.4 µM] (inactive) | – |
| COc1ccc2cc1Oc1ccc(cc1)C[C@H]1c3cc(c(OC)cc3CCN1C)Oc1c(OC)c(OC)cc3c1[C@@H](C2)N(C)CC3 | -16.9% [at 11.4 µM] (inactive) | – |
| CCNC(=S)NC1CC2CCCC(C1)N2Cc1ccco1 (stereo not drawn) | – | 2 µM (active) |
| CCCCN1C(=O)/C(=C\c2ccco2)C(=O)N(CCc2ccccc2)C1=O | 8.02% (inactive) | – |
| OC1(c2ccc(Cl)cc2)CCN(Cc2c[nH]c3ccccc23)CC1 | – | 0.316 µM (active) |
| CCN(CC)c1ncnc2c1ncn2[C@@H]1O[C@@H](COP(=O)(O)OP(=O)(O)C(Br)(Br)P(=O)(O)O)[C@H](O)[C@@H]1O | -10.4% (inactive) | – |
| C#C[C@@]1(O)CC[C@@H]2[C@@H]3CCC4=CC(=O)CC[C@@]4(C)[C@H]3CC[C@]21C | 3.54% [at 25.6 µM] (inactive) | – |
| COCCn1c(SCc2nc3sc(C(=O)OC)c(C)c3c(=O)[nH]2)nc2ccccc21 | – | 10 µM (active) |
| CC(=O)O/C(=C1/C[C@H]2[C@@H]3CC=C4C[C@@H](OC(C)=O)CC[C@]4(C)[C@@H]3CC[C@]2(C)C1=O)C(F)(F)F | -5.95% [at 11.4 µM] (inactive) | – |
| O=C(Oc1ccc(S(=O)(=O)F)cc1F)c1ccccc1Cl | 12.8% [at 11.4 µM] (inactive) | – |
| O=[N+]([O-])c1ccc(N2CCNCC2)cc1NC1CC1 | -26.8% (inactive) | – |
| NC(=NCc1ccc(Cl)cc1)SCCCc1cnc[nH]1 | – | 12.6 µM (active) |
| CC(=O)OC1=CC2=CC[C@H]3[C@H]4CCC(=O)[C@@]4(C)CC(=O)[C@]3(S)[C@]2(C)CC1 | 0.557% [at 11.4 µM] (inactive) | – |
| COCCCN1CCN(c2nnc3n2-c2sc(Br)cc2C(c2ccccc2Cl)=NC3)CC1 | – | inactive |
| Oc1ccc([C@H](O)[C@@H]2CCCCN2)cc1O | 15.6% [at 11.4 µM] (inactive) | – |
| O=C1c2ccccc2-c2cc([N+](=O)[O-])c([N+](=O)[O-])cc21 | – | 3.16 µM (active) |
| CC(C)C12CN3CC(C(C)C)(CN(C1)C3c1cccnc1)C2=O (stereo not drawn) | -8.2% (inactive) | – |
| CC1=C2[C@@H]3OC(=O)[C@@H](C)[C@@H]3CC[C@]2(C)C=CC1=O | -7.67% [at 25.6 µM] (inactive) | – |
| C[C@@]12CCC(=O)C=C1C=C[C@H]1[C@H]3CC[C@](O)(CCC(=O)O)[C@]3(C)CC[C@@H]12 | 2.47% [at 25.6 µM] (inactive) | – |
| CCCN(CCC)CCc1c[nH]c2ccc(C(N)=O)cc12 | – | 39.8 µM (active) |
| CCCCn1c(O)c(C(CC)=NCc2ccc(F)cc2)c(=O)[nH]c1=O | -4.9% (inactive) | – |
| c1ccc(N2CCCC3(CCNCC3)C2)nc1 | – | 10 µM (active) |
| CCCC(CCC)C(=O)O | -0.976% (inactive) | – |
| CN(C)C(=O)Oc1ccc[n+](C)c1 | 11.3% (inactive) | – |
| CC(C)CNC(=S)NC1CC2CCCC(C1)N2Cc1ccco1 (stereo not drawn) | – | 2 µM (active) |
| N=C(N)c1ccc(-c2ccc(-c3ccc(C(=N)N)cc3)o2)cc1 | 11.8% [at 11.4 µM] (inactive) | – |
